{
  "source": "ChEMBL document CHEMBL3988442",
  "about": "“University of Dundee, Small-Polar-MMV Screening Library” (2021)",
  "note": "About 13,000 (27%) of roughly 48,000 compounds showed an effect of 50% or more. This is one part of the list.",
  "data": [
    {"test_system": "Wolbachia pipientis", "test": "Anti-Wolbachia Cell-Based Screen", "format": "functional", "parameters": "scale not given: in the data most compounds retested in dose-response had high values", "conditions": "5 µM", "units": {"Percent Effect": "%"}, "values": [
      {"compound": "Cc1ccc(N2CC3(CCN(S(=O)(=O)C4CC4)C3)C2)nn1", "Percent Effect": -11.71},
      {"compound": "Cc1cc(-c2c[nH]nc2C2CCCCN2C(=O)c2ccccc2)on1", "note": "(stereo not given)", "Percent Effect": 116.8},
      {"compound": "Cc1nc(C2CCN(C)CC2)cc(N2CCOc3ccc(Cl)cc3C2)n1", "Percent Effect": -7.272},
      {"compound": "CN1CCCC1c1ccnc(-c2ccccn2)n1", "note": "(stereo not given)", "Percent Effect": 114},
      {"compound": "CN(CCCc1cc(-c2cccc(F)c2)n[nH]1)C(=O)CCn1cncn1", "Percent Effect": 11.69},
      {"compound": "CCOc1cc(/C=C/c2ncc(C(=O)O)s2)cc(Br)c1O", "Percent Effect": 111.7},
      {"compound": "Cc1cc(CN(C)C2CCCN(c3cccnn3)C2)no1", "note": "(stereo not given)", "Percent Effect": 110.4},
      {"compound": "CCN(CC)c1ncccc1CNC(=O)c1cc2nc(C)cc(C)n2n1", "Percent Effect": -11.51},
      {"compound": "CCCOCC(=O)N1CCc2nc(NC)nc(C(=O)N3CCCC3)c2C1", "Percent Effect": 106.3},
      {"compound": "CCN(CC)C(C(=O)Nc1ccc2c(c1)CCC(=O)N2)c1ccccc1", "note": "(stereo not given)", "Percent Effect": -21.99},
      {"compound": "CN1CCN(Cc2noc(CC3CCc4ccccc43)n2)CC1", "note": "(stereo not given)", "Percent Effect": 3.539},
      {"compound": "C/C=C(\\C)CN1CCCn2nc(CNC(=O)C3CCC3)cc2C1", "Percent Effect": 8.995},
      {"compound": "CC1CCCN(C(=O)c2nnn(-c3ccc(C(F)(F)F)cc3)n2)C1", "note": "(stereo not given)", "Percent Effect": -23.6},
      {"compound": "Cl.NC[C@H]1CC[C@H](c2c(C(N)=O)sc3ccccc32)CC1", "Percent Effect": 138.4},
      {"compound": "COCCN1CCN(Cc2noc(C3CC3)n2)CC1C", "note": "(stereo not given)", "Percent Effect": -13.95},
      {"compound": "CCn1cnnc1CNC(=O)NC(c1ccc(OC)cc1)C1CC1", "note": "(stereo not given)", "Percent Effect": -3.354},
      {"compound": "CCCc1nc(C(=O)N2CCN(S(=O)(=O)CC)CC2)cs1", "Percent Effect": 13.9},
      {"compound": "OC(CN1CCC(c2ccn[nH]2)CC1)c1ccccc1F", "note": "(stereo not given)", "Percent Effect": 96.43},
      {"compound": "CNS(=O)(=O)c1csc(C(=O)NCc2sccc2C)c1", "Percent Effect": -10.67},
      {"compound": "CCOC(C)C(=O)Nc1ccc2c(ccn2CC)c1", "note": "(stereo not given)", "Percent Effect": -6.658},
      {"compound": "CC(C)CNC(=O)CN(C)S(C)(=O)=O", "Percent Effect": 111.5},
      {"compound": "COc1cc(N2C[C@@H]3COC[C@@H](Cc4nc(C)no4)[C@@H]3C2)ncn1", "Percent Effect": 118.7},
      {"compound": "Cc1noc([C@@H]2C[C@H](NS(=O)(=O)Cc3ccccc3)CN2C)n1", "Percent Effect": -2.99},
      {"compound": "O=C(c1cccnc1)N1CCCC(c2ccnc3nccn23)C1", "note": "(stereo not given)", "Percent Effect": 79.76},
      {"compound": "CSCC(C)NCc1ccc2[nH]c(C)c(C)c2c1", "note": "(stereo not given)", "Percent Effect": 7.257},
      {"compound": "O=C(CN1CCCCC1Cn1cccn1)NC1CCN(C2CC2)CC1", "note": "(stereo not given)", "Percent Effect": -1.641},
      {"compound": "CN(Cc1ccc([S+](C)[O-])cc1)c1ccc(C(F)(F)F)cn1", "note": "(stereo not given)", "Percent Effect": -27.71},
      {"compound": "CCOCCN1CCN(CC(=O)N2CCC2)CC1CC", "note": "(stereo not given)", "Percent Effect": 109.6},
      {"compound": "Cc1c(Cl)cccc1S(=O)(=O)NCc1cnc(N(C)C)n1C", "Percent Effect": -2.35},
      {"compound": "COc1ccc(C(=O)N2C[C@@H](C(=O)O)[C@H](c3cccc(F)c3)C2)c(O)c1", "Percent Effect": -6.268},
      {"compound": "CC1(C)COCCN1C(=O)CCc1nc(-c2ccncc2)no1", "Percent Effect": 14.72},
      {"compound": "COc1ccc(CCC(=O)N2CCCC(n3cncn3)C2)cc1", "note": "(stereo not given)", "Percent Effect": 106.9},
      {"compound": "CN(Cc1ccncc1)C1CCC[C@@H]2CN(c3ncccn3)C[C@H]12", "note": "(stereo not given in full)", "Percent Effect": -7.905},
      {"compound": "CC(C)(C)n1nc(C(=O)NC2CCN(CC(N)=O)CC2)cc1C1CC1", "Percent Effect": 128.2},
      {"compound": "Cc1ccsc1C(=O)N1CCCn2c(nc(CN(C)C)cc2=O)C1.O=C(O)C(F)(F)F", "Percent Effect": -10.18},
      {"compound": "Cc1nnc(CN2CCOC(c3ccc(Cl)cc3)C2)o1", "note": "(stereo not given)", "Percent Effect": -9.345},
      {"compound": "NC(=O)CN(C(=O)c1cccc(C(F)(F)F)c1)C1CCCC1", "Percent Effect": -15.86},
      {"compound": "Cc1ccc(CN2CC[C@@H]3[C@@H](CO[C@H]3CN(C)C)C2)o1.O=C(O)C(F)(F)F.O=C(O)C(F)(F)F", "Percent Effect": -16.8},
      {"compound": "O=C(CCC1CCCC1)N1C[C@H]2CC[C@@H]1CN(Cc1ccncc1)C2", "Percent Effect": 3.308},
      {"compound": "COc1ccc(NC(=O)c2nc3ccccc3n(C)c2=O)c(OC)c1", "Percent Effect": 115.5},
      {"compound": "O=C(NCc1ccccc1CN1CCC(O)CC1)Nc1ccncc1", "Percent Effect": -8.548},
      {"compound": "O=C(O)C(F)(F)F.O=C1[C@H]2CN(C3CCOCC3)C[C@H]2CN1Cc1cccc(F)c1", "Percent Effect": -0.9945},
      {"compound": "Cc1cccn2c(=O)cc(CN3CCCCC3Cn3cncn3)nc12", "note": "(stereo not given)", "Percent Effect": -0.6189},
      {"compound": "CC1CCN(C(=O)[C@@H]2C[C@@H]3CCN(CC4CCOCC4)C[C@@H]3O2)CC1.O=C(O)C(F)(F)F", "Percent Effect": -4.888},
      {"compound": "Cc1ccc(CN2Cc3ccnn3CC(COCc3cccnc3)C2)o1", "note": "(stereo not given)", "Percent Effect": -8.625},
      {"compound": "COC(=O)c1sccc1S(=O)(=O)NCCC(O)c1ccco1", "note": "(stereo not given)", "Percent Effect": -8.026},
      {"compound": "CC(O)(CNC(=O)c1cccnc1-n1cccn1)c1cccs1", "note": "(stereo not given)", "Percent Effect": 100.2},
      {"compound": "CN1CCC(N[C@@H]2CO[C@H](CNC(=O)c3cccs3)[C@H]2O)CC1", "Percent Effect": -3.68},
      {"compound": "CCS(=O)(=O)NC[C@]12COC[C@H]1CN(CCc1ccccc1)C2.O=C(O)C(F)(F)F", "Percent Effect": -14.92},
      {"compound": "COCCNC(=O)c1cc(F)ccc1NS(C)(=O)=O", "Percent Effect": -6.492}
    ]}
  ]
}
